Many of the other results were omitted from the sample, so hits are more common in it than they were.
AMA1-RON2 inh: disrupts binding of P. falciparum AMA1 to RON2; AlphaScreen AMA1-biotinylated RON2 peptide binding; Potency, µM (series often up to 58.2 µM), without a hit: at the highest dose activity change, negative = inhibition, hits mostly inhibitors; 360,000 compounds, 0.2% hits; AID 720542;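 further: potency means the concentration at half of the fitted maximal effect; 0% = vehicle wells and -100% = peptide control; nearly all actives have a fitted effect of over 45% in size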
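AMA1 (3D7) with his tag at 25 nM final met compounds first, then biotinylated RON2 peptide at 25 nM; detection used donor plus acceptor beads, 10 µg/mL apiece, read by AlphaScreen after 30 min at room temperature.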
AmpC detergent: inhibitors of E. coli AmpC beta-lactamase with detergent. P00811. AmpC hydrolysis of nitrocefin, absorbance 480 nm, 0.01% Triton. Potency, µM (series often up to 114 µM), without a hit: top-dose activity change, negative = inhibition, hits mostly inhibitors. 370,000 compounds, 0.041% hits. AID 485294;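 further: potency means the concentration at half of the fitted maximal effect; 0% = no-compound wells and -100% = no-enzyme wells; nearly all actives have a fitted effect of over 25% in size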
Target sequence (P00811 whole entry, looked up): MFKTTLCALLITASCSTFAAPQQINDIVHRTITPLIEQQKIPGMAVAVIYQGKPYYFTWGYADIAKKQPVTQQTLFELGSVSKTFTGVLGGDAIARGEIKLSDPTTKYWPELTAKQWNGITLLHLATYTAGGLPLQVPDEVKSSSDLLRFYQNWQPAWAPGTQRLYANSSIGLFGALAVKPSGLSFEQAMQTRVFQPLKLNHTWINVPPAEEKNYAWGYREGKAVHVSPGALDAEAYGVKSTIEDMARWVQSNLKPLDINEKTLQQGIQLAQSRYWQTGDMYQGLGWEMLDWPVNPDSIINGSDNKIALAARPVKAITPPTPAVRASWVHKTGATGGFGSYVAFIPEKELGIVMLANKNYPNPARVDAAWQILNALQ
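AmpC (5.3 nM in the dispensed reagent) in 20 mM phosphate pH 7.0 with 0.01% (detergent screen) or 0.0001% Triton X-100 was preincubated with compounds for 15 min at room temperature. Nitrocefin was then added from an 800 uM solution, and hydrolysis was followed at 480 nm.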
AmpC inh no detg: blocks E. coli AmpC beta-lactamase in detergent-free assay | AmpC nitrocefin hydrolysis, absorbance 480 nm, 0.0001% Triton | Potency, µM (top dose mostly 57.1 µM), for the others: at the top dose activity change, negative = inhibition, usual class: inhibitors | 330,000 compounds, 0.52% hits;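 further: potency means the concentration at half of the fitted maximal effect; plate controls were no compound for no effect and no enzyme for full effect; nearly all actives have a fitted effect of over 20% in size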
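AmpC (5.3 nM in the dispensed reagent) in 20 mM phosphate pH 7.0 with 0.01% (detergent screen) or 0.0001% Triton X-100 was preincubated with compounds for 15 min at room temperature. Nitrocefin was then added from an 800 uM solution, and hydrolysis was followed at 480 nm.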
Cycloheximide cs: counter-screen hit for Shiga toxin inhibitors, cycloheximide; max response, %; 300,000 compounds, 12% hits; cell reporter, cycloheximide protein synthesis inhibition counterscreen; AID 2314; in the data active means max response mostly above about 13%, no sharp cut-off; inactive means mostly below about 14%; further: read at 38.3 µM for the half of the compounds with a filed dose; 0% is about no effect
Shiga toxin inh: inhibitors of Shiga toxin in Vero cells; inhibition, % at 38.7 µM; Vero cells, Shiga toxin protein synthesis inhibition reporter; 290,000 compounds, 9.2% hits; AID 2315; in the data active means inhibition mostly above about 28%, no sharp cut-off; inactive means mostly below about 43%; further: 0% is about no effect
SARS PLpro yeast: SARS-CoV PLP inhibition in yeast; S. cerevisiae expressing SARS-CoV PLpro, growth rescue; Potency, µM (highest dose often 32.9 µM), for inactives: at the top dose activity, positive = growth rescue, usual class: activators; 330,000 compounds, 0.19% hits; calls by dose curve; further: potency means the concentration at half of the fitted maximal effect; 0% is about no effect; nearly all actives have a fitted effect of over 55% in size
The depositor's hits bear a star; ? = inconclusive; . = not tested or not shown; + = active, no number; [ ] = dose if it differs, or a comment. Unless noted, the call rests on the fitted dose curve; in most records, active means well fitted curve in the direction sought with a large enough effect; inconclusive means small, poorly fitted or top-dose-only effect, or another doubt; inactive means no such curve, though single readings can be large; an effect the other way counts as inactive or inconclusive.

SMILES	AMA1-RON2 inh	AmpC detergent	AmpC inh no detg	Cycloheximide cs	Shiga toxin inh	SARS PLpro yeast
Cn1nc(C(=O)Nc2cccc(C(F)(F)F)c2)c2ccccc2c1=O	8%	1%	132%	-3	-10	1%
CCn1c(COc2ccc(C)cc2)nc2ccccc21	-21%	5%	-8%	44*	79*	-3%
COc1ccc(-c2ccc(=O)n(CC(=O)Nc3cc(OC)ccc3OC)n2)cc1	.	1%	.	.	.	.
COC(=O)c1c(-c2ccccc2)csc1NC(=O)c1ccco1	-1%	4%	-3%	71*	153*	10%
CN(CCc1ccccc1)Cc1ccccc1[N+](=O)[O-]	-7%	-14%	-16%	17*	42	-1%
Cc1ccccc1OCc1nc(-c2ccc(Br)o2)no1	1%	?	-24%	11	60	-7%
CC(C)=CC(=O)Nc1ccc(Br)cc1	-3%	?	-1%	58*	74*	-10%
Cc1cc(N2CCN(C)CC2)nc2ccc(NC(=O)CCC(=O)N3CCN(c4ccc([N+](=O)[O-])cc4)CC3)cc12	-14%	-3%	161%	-2	9	-2%
O=C(Cc1ccc(Br)cc1)N1CCN(c2ccccc2O)CC1	0%	0%	74%	36*	95*	-5%
COCCN=C1NN=C(c2cc(C)n(CC3CCCO3)c2C)CS1 (centres undefined)	43%	-1%	4%[2.29 µM]	-3	29	0%
CCOc1ccc(S(=O)(=O)Nc2ccc(S(=O)(=O)N3CCCCC3)cc2)cc1	-5%	-13%	-50%	-1	-6	-1%
CC1=C(/C=C/C(C)=N\NC(=O)c2ccncc2)C(C)(C)CCC1	121%	4%	-6%	13*	-11	1%
COc1ccc(/C=C/C(=O)c2ccc(O)cc2)cc1COc1ccc(F)cc1	-8%	5%	11µM*	0	26	-4%
O=C(Nc1ccc2nc(-c3cccs3)[nH]c2c1)c1ccco1	-3%	-5%	?	27*	60*	-22%
COc1ccc(-c2cnc3c(-c4ccc(F)cc4)cnn3c2N)cc1	13%	2%	-1%	51*	121*	7%
COC(=O)C(C)n1cnc2c(nnn2-c2ccccc2)c1=O (centres undefined)	-19%	-12%	-22%	-3	16	-3%
O=C(Nc1cccc(-c2nc3ccccc3s2)c1)c1cccs1	-8%	-5%	-17%	12	10	-69%
Cc1ccc(Nc2nc(CSc3nnc(-c4cccnc4)n3-c3ccccc3C)cs2)cc1	-13%	-10%	20%	24*	41	10%
CCCCOc1ccc(C(=O)C(CN2CCOCC2)c2ccccc2)cc1 (centres undefined)	-15%	-21%	159%	0	9	-35%
O=[N+]([O-])c1cc2c(c(CSc3nnc4ccccn34)c1)OCOC2	-15%	?	-26%	5	-7	6%
O=C(NC(=S)Nc1ccccc1Br)C1CCCCC1	29%	.	-26%	.	.	21%
O=C(CNC(=O)c1ccco1)Nc1ccc(Cl)cc1	-4%	-3%	-32%	27*	34*	2%
Cc1ccc(N(CC(=O)NCc2ccc(F)cc2)C(=O)c2csnn2)cc1C	-4%	6%	-1%	4	16	-1%
CCCCc1c(O)nc(SCC(=O)N2CCOCC2)n(-c2ccc(C)cc2)c1=O	9%	.	.	.	.	.
CC(C)(C)c1ccc(C(=O)NNC(=O)c2ccccc2Br)cc1	48%	-10%	-13%	31*	31	0%
SMILES	AMA1-RON2 inh	AmpC detergent	AmpC inh no detg	Cycloheximide cs	Shiga toxin inh	SARS PLpro yeast
COc1ccc(CNc2oc(-c3ccc(COc4ccc(OC)cc4)o3)nc2C#N)cc1	.	19%	.	.	.	.
C/C(=N/NC(=O)c1ccc2nc[nH]c2c1)c1cccs1	66%	-5%	-16%	39*	55*	-1%
CCOC(=O)N1CCN(C(=O)CSCc2ccc(Cl)cc2)CC1	5%	0%	38%	4	17	0%
O=C(CNc1ccccc1C(=O)O)c1ccccc1	0%	-4%	-44%	18*	51	1%
CCOc1ccc(CCN2C(=S)N([C@@H](CC(C)C)CN3CCCC3CN3C(=S)NC[C@@H]3CC(C)C)C[C@@H]2Cc2ccccc2)cc1 (some centres undefined)	3%	.	.	.	.	.
COc1ccc(NC(=O)c2cc(Br)c(Br)s2)cn1	-4%	5%	-30%	24*	91*	-26%
Cc1ccc(C)c(NC(=S)NNC(=O)c2csc(C)c2C)c1	31%[11.6 µM]	-6%	-54%	18*	22*	-7%
Cc1ccc(NC(=O)COC(=O)CCc2ccc(S(=O)(=O)N3CCOCC3)cc2)c(C)c1	-2%	-16%	-6%	-2	-5	1%
Cc1ccc(NC2=NCC(=O)N2C2CCCC2)cc1C	10%	-7%	-9%	1	11	1%
COc1ccc(OC)c(CCNC(=O)CCCn2c(=O)c3cccn3c3ccc(F)cc32)c1	.	16%	.	.	.	.
c1ccc2nc(-c3nccs3)ccc2c1	20%	-5%	-18%	28*	96*	-1%
CC(Oc1ccccc1)C(=O)Nc1ccccc1O (centres undefined)	1%	0%	-16%	-2	-7	-9%
COc1cccc(-c2noc(-c3ccc4c(c3)OCO4)n2)c1	12%	2%	-18%	3	17	-4%
COc1ccc2c(c1OC)C(=O)N1N=C(c3ccc(-c4ccccc4)cc3)CC21 (centres undefined)	-1%	2%	-15%	1	-15	-2%
O=C(CNC(=O)c1ccco1)Nc1ccc(Br)cc1	7%	5%	-16%	45*	61*	1%
Cc1ccc(C(=O)O)cc1-n1c(C)ccc1-c1ccccc1	.	1%	.	.	.	.
O=C(Nc1ccccc1)Nc1ccc(Cl)c(S(=O)(=O)N2CCOCC2)c1	7%	0%	-49%	2	-8	-1%
Oc1ccc(/C=N/Nc2nc(-c3cccnc3)nc3ccccc23)c(O)c1	107%	-2%	-34%	53*	41*	1%
Cc1cc(C(=O)COC(=O)c2cc(O)c3ccccc3c2O)c(C)n1CC1CCCO1 (centres undefined)	-7%	-6%	-32%	14*	25	-13%
CSC1=N/C(=C\c2ccccc2Cl)C(=O)N1N(C)C	-10%	2%	-16%	8	-8	1%
Cc1cccc(N2CCN(C(=O)Cn3sc4nc(C)cc(C)c4c3=O)CC2C)c1 (centres undefined)	-4%	50µM*	-16%	-5	-6	.
Cc1ccc(OCC(=O)N2CCc3ccccc3C2)c(C)c1	-7%	-4%	-11%	11*	33	-9%
COC(=O)c1ccc(NC(=O)c2cccc(N3C(=O)CCC3=O)c2)cc1	2%	-18%	-5%	.	.	-6%
CCOc1ccccc1N(C(C)=O)S(=O)(=O)c1ccc(Cl)cc1	15%	2%	-6%	0	-8	-7%
O=C(CSc1nnc(COc2ccccc2)n1Cc1ccco1)c1ccc(F)cc1	2%	9%	-5%	37*	26	-4%
COc1ccc(C)cc1NC(=O)CCS(=O)(=O)c1ccc2c(c1)CC(=O)N2C	.	-4%	.	.	.	.
COc1ccc(CCNc2cc(C)nc3c(-c4ccccc4)cnn23)cc1OC	15%	-4%	131%	48*	+	-34%

Compound activity (PubChem BioAssay)
